Experimental data from PubChem BioAssay (NCI).
Compounds without any hit were thinned out: in the full panel of roughly 83,000, 20% have a hit.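 Single-concentration screen, 48 h exposure, 96-well plates. Endpoint: percent growth. Below 10 = active.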 A number with no mark means an inactive call. Active and inactive are the calls of the source.

How the values were obtained:
Experiment in all cases: NCI-60 one-dose screen, 48 h (100 = growth as untreated, 0 = no growth, -100 = all killed)
Conditions in all cases: 10 µM unless noted
T-47D breast = test system: T-47D breast
MDA-MB-435 melanoma = test system: MDA-MB-435 melanoma
SW-620 colon = test system: SW-620 colon
MCF7 breast = test system: MCF7 breast
HCT-116 colon = test system: HCT-116 colon
HCC-2998 colon = test system: HCC-2998 colon
KM12 colon = test system: KM12 colon
MDA-MB-468 breast = test system: MDA-MB-468 breast
BT-549 breast = test system: BT-549 breast

Structure (SMILES)	growth (T-47D breast)	growth (MDA-MB-435 melanoma)	growth (SW-620 colon)	growth (MCF7 breast)	growth (HCT-116 colon)	growth (HCC-2998 colon)	growth (KM12 colon)	growth (MDA-MB-468 breast)	growth (BT-549 breast)
Clc1ccc(CNc2nc(SCCN3CCOCC3)nc3c2cnn3CC(Cl)c2ccc(Br)cc2)cc1 (stereo unspecified)	22.4%	27.6%	19.2%	10.1%	22.7%	30.9%	28%	39.9%	
COc1cc(C2CC(c3ccc(S(=O)(=O)NCCNc4nc(N(C)C)nc(N5CCOCC5)n4)cc3)=Nc3c(N)nc(N)nc3N2)cc(OC)c1OC (stereo unspecified)	95%	104%	99%	95.1%	90%	109%	100%		
Oc1ccc(Cl)c(Nc2nc(SCCN3CCOCC3)nc3c2cnn3CC(Cl)c2ccc(Br)cc2)c1 (stereo unspecified)	0% (active)	12%	30.4%	5.55% (active)	13.8%	9.56% (active)	17.1%	-26.7% (active)	
CN1C(=O)/C(=C/c2ccco2)S/C1=N/c1nccs1	65.9%	107%	106%	33.7%	95.2%	107%	98%	-13.2% (active)	
N/C(=N\c1nc2ccc([N+](=O)[O-])cc2s1)NC(=O)Nc1ccccc1Cl	26.2%	5.83% (active)	21.4%		-2.76% (active)	86.6%	38.6%	0% (active)	25.9%
Oc1ccc(Cl)c(Nc2ncnc3c2cnn3CC(Cl)c2ccc(Br)cc2)c1 (stereo unspecified)	32.9%	57.7%	67.1%	49.7%	40.8%	98.3%	85.9%		
CC(C)(C)C(=O)C1CC(C#N)=C2C=Cc3c(ccc4ccccc34)N21 (stereo unspecified)	72.8%	97.9%	102%	63%	93.1%	99.7%	97%	96.2%	
Cc1ccc(O)cc1Nc1nc(SCCN2CCOCC2)nc2c1cnn2CC(Cl)c1ccc(Br)cc1 (stereo unspecified)	-2.49% (active)	12.6%	32.9%	5.88% (active)	2.84% (active)	1.63% (active)	17%	-55.7% (active)	
ClC(Cn1ncc2c(Nc3cccc(Br)c3)nc(SCCN3CCOCC3)nc21)c1ccc(Br)cc1 (stereo unspecified)	-2.99% (active)	-4.97% (active)	-32.1% (active)	-5.44% (active)	6.22% (active)	3.46% (active)	-20% (active)	-18% (active)	
CN1CCN(c2ccc3c4c(cccc24)C(=O)N(c2cccc(-c4nn(-c5ccccc5)cc4-c4nc5ccccc5s4)c2)C3=O)CC1	109%	95.1%	93%		79%	79.2%	73.5%	94.1%	97.1%
C/C(=N/O)c1ccc(NC(=O)CSc2nnc(-c3ccc4nc(-c5ccc(Cl)cc5)[nH]c4c3)o2)cc1	97.8%	18.3%	67.4%	55.3%	69%	128%	36.4%		
O=C(c1cc2cc(OCCCN3CCC3)ccc2[nH]1)N1C[C@@H](CCl)c2c1cc(OCc1ccccc1)c1ccccc21	-11.6% (active)	-78.8% (active)	0.696% (active)		-80.6% (active)	-77.1% (active)	-5.46% (active)	-76.3% (active)	-48% (active)
COc1ccc(-c2nnc3c(/C=C/c4ccc(Br)cc4)nc4ccccc4n23)cc1	64.2%	28.9%	-10% (active)	0% (active)	-53.8% (active)	87.7%	85.2%	32.7%	
O=C(N/N=C/c1ccc(B(O)O)s1)c1[nH]c2ccc(Br)cc2c1-c1ccccc1	-77% (active)	-75.1% (active)	-74% (active)	-67.1% (active)	-62.9% (active)	-97.7% (active)	-36.5% (active)		
NC(=Nc1ccc(OCCCCCCCCn2cnnn2)cc1)c1ccccc1	45.6%		22.5%	13.4%	15.2%	17.1%	10.5%	20.9%	18.9%
Fc1cccc(CNc2nc(SCCN3CCOCC3)nc3c2cnn3CC(Cl)c2ccc(Br)cc2)c1 (stereo unspecified)	1.04% (active)	10.6%	-38.2% (active)	7.42% (active)	18.4%	12.2%	8.48% (active)		

Structure (SMILES)	growth (T-47D breast)	growth (MDA-MB-435 melanoma)	growth (SW-620 colon)	growth (MCF7 breast)	growth (HCT-116 colon)	growth (HCC-2998 colon)	growth (KM12 colon)	growth (MDA-MB-468 breast)	growth (BT-549 breast)
O=C(NN1C(=O)/C(=C/C=C/c2ccc([N+](=O)[O-])o2)SC1=S)c1ccc([N+](=O)[O-])cc1	-60.9% (active)	-86.9% (active)	-77.7% (active)		-76.3% (active)	-94.8% (active)	-94.9% (active)	-79.3% (active)	-93.2% (active)
O=C(N=Nc1c(O)[nH]c2ccc(Br)cc12)c1ccc2nc(-c3ccc(Cl)cc3)[nH]c2c1	-30.7% (active)	-62.4% (active)	-37.2% (active)	-22.9% (active)	8.39% (active)	-66.8% (active)	22.4%	-87.7% (active)	
Cn1cc(-c2cc(N)n3nc(-c4c[nH]c5ccccc45)cc3n2)c2cc(F)ccc21	15.8%	14.6%	-76.8% (active)		-71.3% (active)	-65.5% (active)		8.2% (active)	98.3%
COc1ccc(SC2c3cc(OC)ccc3Oc3nc(N)c(C#N)c(N)c32)cc1 (stereo unspecified)	77.4%	87.5%	69.5%		78%	117%	61.2%	98.6%	24.5%
CCN(C(=O)CN1C(=O)/C(=C/c2ccco2)SC1=S)C1CCS(=O)(=O)C1 (stereo unspecified)	78.1%	92.2%	102%	91.8%	98.2%	106%	103%	61%	
Fc1ccc(F)c(CNc2nc(SCCN3CCOCC3)nc3c2cnn3CC(Cl)c2ccc(Br)cc2)c1 (stereo unspecified)	10.8%	-13.3% (active)	-3.05% (active)	2.55% (active)	16.8%	24.7%	4.2% (active)	-22.9% (active)	
Nc1nnc(CS(=O)(=O)c2ccccc2)s1	102%	113%	108%	101%	107%	103%	101%		
Cn1cc(-c2cc3nc(-c4c[nH]c5ccccc45)cc(N)n3n2)c2ccccc21	-69.4% (active)	-81.8% (active)	-77.1% (active)	-67.4% (active)	-74.2% (active)	-78.2% (active)	-33.9% (active)		
O=C(Cn1c(-c2ccccc2)nc2ccccc21)N=Nc1c(O)[nH]c2ccc(Cl)cc12	-29.8% (active)	2.53% (active)	23%	9.49% (active)	-23.7% (active)	19.5%	32.2%	-18.9% (active)	
Cc1nc2sccn2c1-c1nnc(SCc2ccccc2)o1	74.5%	97.4%	105%		91.6%	103%	98.5%	52%	
COc1cccc(C(N)=Nc2ccc(OCCCCCCCCn3cncn3)cc2)c1	52%		21.2%	18.3%	12.5%	23.4%		24.8%	
Cc1ccc(C(=O)Nc2ccc(-n3ccnc3)c(C(F)(F)F)c2)cc1C#Cc1cnc2cccnn12	-13.3% (active)	11.3%	31.2%	25.1%	0.409% (active)	29.9%	21.9%	-1.47% (active)	
Cc1cc(N=C(N)c2ccccc2)ccc1OCCCCCCCCn1ccnc1	26.4%		20%	-4.6% (active)	11.4%	-32.6% (active)		2.88% (active)	
O=Cc1cncc(-c2ccc3ncnc(N4CCc5cc(F)c(Cl)cc54)c3c2)c1	23.7%	46.2%	23.4%		33.7%	64%		-52.4% (active)	
COc1ccc2[nH]c(=O)c(CSc3ccccc3Nc3nccc(-c4ccc(Cl)cc4)n3)cc2c1	38%	28.3%	50.3%	7.48% (active)	11.9%	37.6%	31.9%	17.3%	
COc1ccc2[nH]cc(-c3cc(N)n4nc(-c5c[nH]c6ccccc56)cc4n3)c2c1	-21.8% (active)	-79% (active)	-70.4% (active)	-81.6% (active)	-82.1% (active)	-76.2% (active)	-48.8% (active)	-67.8% (active)	
